Compound activity from PubChem BioAssay.
Shiga inhibitor: blocks Shiga toxin action in Vero cells. Vero cells, Shiga toxin protein synthesis inhibition reporter. inhibition, % at 38.7 µM. 290,000 tested, 9.2% active. AID 2315; in the data active = inhibition mostly above about 28%, no sharp cut-off; inactive = mostly below about 43%; also: 0% is about no effect
Giardia FBPA inh: blocks Giardia fructose-bisphosphate aldolase activity; 290,000 tested, 0.71% active; purified Giardia FBPA; A8B2U2; Potency, µM (top dose mostly 59.6 µM), for the others: at the highest dose activity, negative = inhibition, usual class: inhibitors; also: potency is read from the fitted curve at half-maximal effect; % is scaled to controls: 0 for no effect and ±100 for the full control effect; nearly all actives have a fitted effect of over 55% in size
Target sequence (A8B2U2 whole entry, looked up): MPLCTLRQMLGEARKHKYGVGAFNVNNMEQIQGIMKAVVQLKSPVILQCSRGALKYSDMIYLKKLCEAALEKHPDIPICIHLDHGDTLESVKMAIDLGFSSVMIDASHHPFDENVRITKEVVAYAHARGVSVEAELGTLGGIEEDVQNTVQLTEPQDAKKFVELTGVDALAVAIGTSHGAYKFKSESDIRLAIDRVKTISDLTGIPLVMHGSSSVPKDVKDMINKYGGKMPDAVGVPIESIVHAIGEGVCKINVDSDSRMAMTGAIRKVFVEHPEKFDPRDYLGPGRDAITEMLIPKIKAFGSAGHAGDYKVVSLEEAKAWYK
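Giardia FBPA (40 nM reagent) was preincubated 10 min at RT with compound (up to 57.5 uM final), then substrate plus GAPDH/TPI/NAD/arsenate coupling system with diaphorase/resazurin was added; resorufin fluorescence (525/598 nm) was read after 20 min.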
LmPK inhibitor: LmPK (Leishmania mexicana) enzyme inhibition; Q27686; purified LmPK, Kinase-Glo ATP luminescence, 1 h; Potency, µM (highest dose often 57.5 µM), for the others: at the highest dose activity change, negative = inhibition, actives largely listed as inhibitors; 290,000 tested, 0.37% active; AID 1721; also: potency is read from the fitted curve at half-maximal effect; % is scaled to controls: 0 for no effect and ±100 for the full control effect
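Kinase-Glo luminescence read after 1 h RT reaction of 0.1 nM LmPK with 0.5 mM PEP and 0.1 mM ADP. Activity scaled between uninhibited and enzyme-free controls.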
CHX counter: counter-screen hit for Shiga toxin inhibitors, cycloheximide; cell reporter, cycloheximide protein synthesis inhibition counterscreen; max response, %; 300,000 tested, 12% active; AID 2314; in the data active = max response mostly above about 13%, no sharp cut-off; inactive = mostly below about 14%; also: read at 38.3 µM for the half of the compounds with a filed dose; 0% is about no effect
Sm TGR block: inhibitors of Schistosoma mansoni thioredoxin glutathione reductase. Potency, µM (titrated, usually from 114 µM), for inactives: top-dose activity change, negative = inhibition, actives largely listed as inhibitors. purified TGR, DTNB reduction, TNB absorbance 405 nm. 360,000 tested, 3% active. AID 485364; also: potency is read from the fitted curve at half-maximal effect; % is scaled to controls: 0 for no effect and ±100 for the full control effect; nearly all actives have a fitted effect of over 60% in size
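TGR 20 nM + NADPH 100 uM (dispensed conc.), cpd preinc 15 min RT; start with NADPH (500 uM addition) then DTNB (15 mM addition). Kinetic TNB absorbance, 405 nm filter. Four-parameter Hill fit across titration.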
TbPYK inhibitor: blocks Trypanosoma brucei pyruvate kinase | AID 624173 | Potency, µM (doses to about 76.8 µM), without a hit: at the top dose activity, negative = inhibition, actives largely listed as inhibitors | 410,000 tested, 0.12% active | TbPYK enzyme, Kinase-Glo Plus ATP luminescence, 45 min; also: potency is read from the fitted curve at half-maximal effect; % is scaled to controls: 0 for no effect and ±100 for the full control effect; nearly all actives have a fitted effect of over 50% in size
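Luminescent Kinase-Glo Plus end-point after 45 min room-temperature reaction of T. brucei pyruvate kinase started with 130 uM ADP (final). Buffer TEA 50 mM pH 7.2 with KCl, MgCl2, BSA, Tween-20; titration-based qHTS with fitted concentration-effect curves.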
Starred values were filed as active, the others as inactive. This excerpt belongs to a sample that is enriched for hits. Unless noted, calls follow the shape of the dose curve; as a rule, active = well fitted curve in the direction sought with a large enough effect; inconclusive = small, poorly fitted or top-dose-only effect, or another doubt; inactive = no such curve, though single readings can be large; an effect the other way counts as inactive or inconclusive.

`Cc1nn(-c2cccc(Cl)c2)c(Cl)c1/C=N/NC(=O)c1cccs1` gave Shiga inhibitor 58.3*, Giardia FBPA inh 2.3%, LmPK inhibitor 0.6%, CHX counter 29.2*, Sm TGR block 3.1% and TbPYK inhibitor -4.0%.
Screening COc1ncccc1-c1nnn(-c2ccc(F)cc2)n1 returned Shiga inhibitor 71.0*, Giardia FBPA inh 6.4%, LmPK inhibitor -27.1%, CHX counter 54.4*, Sm TGR block -8.7% and TbPYK inhibitor -5.6%.
For COc1cccc(S(=O)(=O)Nc2ccc(C(=O)NCc3ccco3)cc2)c1 the results were Shiga inhibitor -9.4, Giardia FBPA inh -6.8%, LmPK inhibitor 7.0%, CHX counter 5.3, Sm TGR block -21.7% and TbPYK inhibitor -1.6%.
`COc1ccc(-c2c(C#Cc3ccsc3)c3ccccc3n2C)cc1` gave Shiga inhibitor 38.6*, Giardia FBPA inh -9.0%, LmPK inhibitor -1.0%, CHX counter 23.0*, Sm TGR block 20µM* and TbPYK inhibitor -16.9%.
O=C1COc2ccc(OCc3ccc(F)cc3)cc21 was read as Shiga inhibitor 100.9*, Giardia FBPA inh 3.6%, LmPK inhibitor -16.5%, CHX counter 51.0*, Sm TGR block 3.3% and TbPYK inhibitor 2.6%.
Screening COc1ccc(-n2c(C)cc3cc(OC(C)=O)ccc32)cc1 returned Shiga inhibitor 23.6, Giardia FBPA inh 44.4%, LmPK inhibitor -2.7%, CHX counter 10.7*, Sm TGR block -25.3% and TbPYK inhibitor 0.4%.
For CCOc1ccccc1NC(=O)NNC(=O)c1ccc2ccccc2c1 the results were Shiga inhibitor -2.9, LmPK inhibitor -2.8%, CHX counter -2.3, Sm TGR block -10.9% and TbPYK inhibitor -4.9%.
`CC(=O)NC(CCS(C)(=O)=O)C(=O)Nc1ccc2c(c1)OCCO2` (stereo not drawn) gave Shiga inhibitor 41.7*, Giardia FBPA inh -0.2%, LmPK inhibitor 0.0%, CHX counter 10.9, Sm TGR block -11.1% and TbPYK inhibitor 4.1%.
CSc1nc2sc3c(c2c(=O)n1C)CCC3 was read as Shiga inhibitor 2.4, Giardia FBPA inh 5.4%, LmPK inhibitor 0.6%, CHX counter -1.3, Sm TGR block -24.6% and TbPYK inhibitor -2.3%.
For CCOc1ccccc1NC(=O)CN1C(=O)C2(SCC(=O)N2c2ccc(C)cc2)c2ccccc21 (stereo not drawn) the results were Sm TGR block -1.8% and TbPYK inhibitor -6.9%.
For CCOc1ccc(-c2nnn(CC(=O)NCc3ccco3)n2)cc1OCC the results were Shiga inhibitor -1.3, Giardia FBPA inh 1.5%, LmPK inhibitor -0.7%, CHX counter -2.2, Sm TGR block -18.6% and TbPYK inhibitor -5.1%.
Cc1ccc(C(=O)c2ccc([N+](=O)[O-])cc2)cc1 was read as Shiga inhibitor 20.4, Giardia FBPA inh 8.7%, LmPK inhibitor 1.8%, CHX counter 11.0, Sm TGR block -3.7% and TbPYK inhibitor -9.9%.
For CC(c1nc2ccccc2c(=O)[nH]1)N(C)c1ccc2ccccc2c1 (stereo not drawn) the results were Shiga inhibitor 21.6, Giardia FBPA inh -17.9%, LmPK inhibitor 2.1%, CHX counter -5.5, Sm TGR block 4.8% and TbPYK inhibitor 1.5%.
O=C(CSCCO)Nc1ccc(C23CC4CC(CC(C4)C2)C3)cc1 was read as Shiga inhibitor 52.8*, Giardia FBPA inh 2.4%, LmPK inhibitor 3.9%, CHX counter 24.4*, Sm TGR block -5.8% and TbPYK inhibitor -7.6%.
For CC(C)(C)c1ccc(OCc2ccc(C(=O)N3CCOCC3)o2)cc1 the results were Shiga inhibitor 114.9*, Giardia FBPA inh -16.1%, LmPK inhibitor 10.8%, CHX counter 53.6*, Sm TGR block 0.0% and TbPYK inhibitor -3.4%.
Cc1ccc([C@H]2N[C@]3(CCCN(Cc4ccc(C(F)(F)F)cc4)C3=O)[C@H]3C(=O)N(C)C(=O)[C@@H]23)cc1 was read as TbPYK inhibitor -5.2%.
`Cc1sc2nc3n(c(=O)c2c1C)CCCCC3` gave Shiga inhibitor 13.3, Giardia FBPA inh 3.3%, LmPK inhibitor -0.3%, CHX counter 8.1, Sm TGR block 2.5% and TbPYK inhibitor -4.8%.
For O=C(Nc1ccc(Cl)cn1)c1cccc2c(Br)cccc12 the results were Shiga inhibitor 30.6, Giardia FBPA inh 2.2%, LmPK inhibitor 1.8%, CHX counter 15.2, Sm TGR block -12.9% and TbPYK inhibitor 1.4%.
Screening Cc1c(NC(=O)c2c(N)sc3c2CCCC3)c(=O)n(-c2ccccc2)n1C returned Shiga inhibitor -5.3, Giardia FBPA inh inconclusive, LmPK inhibitor -6.1%, CHX counter -2.1, Sm TGR block 22.4µM* and TbPYK inhibitor inconclusive.
